# Screening data as filed in PubChem BioAssay.
# Only some compounds are listed: those with a hit (about 3.4% of all), similar ones and a draw of the others.
# FBW7 activator – activators of human E3 ligase FBW7; Q969H0; AlphaScreen FBW7–phospho-cyclin E peptide binding, activator screen; normalized activity (activation), % at 26.1 µM; 0.13% of 650,000 active; AID 1259310; in the data active = normalized activity above about 1.9%;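 also: purified mutant Fbw7 with reduced substrate affinity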
# TEAD-YAP inh – TEAD-YAP interaction inhibition | HEK-TIYL cells, TEAD-Gal4/YAP UAS-luciferase luminescence | inhibition, % at 9.12 µM | 1.4% of 640,000 active; in the data active = inhibition above about 32%;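 also: 0% = median of test compound wells and 100% = reference inhibitor wells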
# MITF inh – blocks human microphthalmia-associated transcription factor. AID 1259374. AlphaScreen MITF homodimerization, bead proximity signal. 0.91% of 650,000 active. O75030. inhibition, % at 2.6 µM; in the data active = inhibition above about 50%;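 also: 0% = vehicle wells with protein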
# GPR151 activ – activates the human receptor GPR151 | Q8TDV0 | PathHunter beta-arrestin GPR151 cells, luminescence | activation, % at 11.2 µM | 1% of 650,000 active; in the data active = activation above about 4.9%;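 also: 0% = median of compound wells and 100% = cells with positive control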
# Target sequence (Q8TDV0 whole entry, looked up): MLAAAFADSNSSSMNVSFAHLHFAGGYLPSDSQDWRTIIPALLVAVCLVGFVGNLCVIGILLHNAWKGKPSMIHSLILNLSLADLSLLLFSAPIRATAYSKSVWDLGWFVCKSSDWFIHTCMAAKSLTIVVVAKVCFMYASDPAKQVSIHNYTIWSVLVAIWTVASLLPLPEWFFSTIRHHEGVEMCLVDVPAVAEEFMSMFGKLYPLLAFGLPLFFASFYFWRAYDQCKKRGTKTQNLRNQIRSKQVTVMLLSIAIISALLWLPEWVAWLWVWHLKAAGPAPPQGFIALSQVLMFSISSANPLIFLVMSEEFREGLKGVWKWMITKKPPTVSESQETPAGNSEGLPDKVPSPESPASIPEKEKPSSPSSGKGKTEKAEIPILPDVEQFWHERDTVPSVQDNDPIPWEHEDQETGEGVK
# An asterisk follows results filed as active.
SMILES,FBW7 activator,TEAD-YAP inh,MITF inh,GPR151 activ
COc1ccccc1/C=C/c1nn2c(Cn3cnc4ccccc43)nnc2s1,-0.1,47.9*,0.5,0.6
O=C1NC(c2ccccc2O)C(C(=O)c2ccccc2)C(O)(C(F)(F)F)N1 (configuration not stated),0.1,4.2,3.5,0.3
O=C1c2cccc([N+](=O)[O-])c2C(=O)N1c1ccc(Oc2ccc3ccccc3c2)cc1,0.1,14.2,1.0,-0.4
CC1CC2(C)Oc3ccccc3CC2C(C)C1CNCCCN(C)C (configuration not stated),0.0,38.2*,23.1,0.1
COc1ccc(Cn2c(=O)c3cccnc3n(Cc3ccc(C#N)cc3)c2=O)cc1,-0.3,-3.7,-1.2,-0.2
COc1cccc(CNC(=O)CCn2c(=S)[nH]c3ccsc3c2=O)c1,0.4,12.5,8.3,-0.6
COc1cc(C=O)ccc1OCc1nnnn1-c1ccccc1,2.0*,11.1,16.7,-0.6
O=[N+]([O-])c1ccc(Sc2nnnn2-c2ccccc2)c2ccncc12,-0.2,49.8*,4.4,-0.6
COc1ccc(CCNc2ncnc3scc(-c4ccccc4)c23)cc1OC,-0.1,50.4*,-8.9,2.7
CC1CCC(N2CCN(S(=O)(=O)c3ccc4ccccc4c3)CC2)CC1 (configuration not stated),-0.3,6.9,13.9,1.4
CC1=CC(C)(C)N(S(=O)(=O)c2ccc(Cl)cc2)c2ccccc21,-0.2,55.0*,0.6,0.2
OCCOCCN1CCN(Cc2cccc3ccccc23)CC1,0.0,-1.3,5.7,0.8
c1ccc2c(NCCc3cnc[nH]3)c3ccccc3nc2c1,0.0,77.3*,11.9,-1.6
Cc1cc(C)n2c(SCc3ccc([N+](=O)[O-])cc3)nnc2n1,0.4,2.7,12.5,-0.7
CCCCN(CC)C(=O)c1c[nH]c2ccc(S(=O)(=O)N(C)c3ccc(C)c(C)c3)cc2c1=O,-0.1,11.7,0.9,1.0
Brc1cccc(CN2CCC(N3CCCCC3)CC2)c1,0.0,-5.3,-10.1,-0.1
COc1cc(C2C(C#N)=C(N)Oc3c2ccc2ccccc32)cc(Cl)c1O (configuration not stated),-0.1,63.6*,0.2,0.9
O=C(NCc1ccccc1)C(=Cc1cccc(O)c1)C(=O)NCc1ccccc1,-0.1,35.4*,5.3,-0.4
CCN(CC)c1nc(Nc2ccc3c(c2)OCO3)nc(Nc2ccncn2)n1,4.0*,-24.5,-10.3,4.1
COc1ccc(S(=O)(=O)N2CCc3ccccc3C2)cc1I,0.2,9.0,10.3,0.3
O=C(Nc1cc([N+](=O)[O-])ccc1F)c1cccc(F)c1,-0.1,34.4*,11.8,2.1
CCc1ccc(C2C(C(=O)OC(C)C)=C(C)NC3=C2C(=O)CC(c2cccs2)C3)s1 (configuration not stated),0.2,-8.1,1.9,1.4
NC(=O)CCC(NC(=O)NC1CCCCC1)C(=O)O (configuration not stated),2.1*,-9.6,20.0,-1.5
CCOC(=O)C1CCN(c2c(NCc3ccc(OC)cc3)c(=O)c2=O)CC1,0.1,57.8*,-9.9,-0.1
Cc1cnc(Nc2ccc(N3CCOCC3)cc2)nc1NCc1cccnc1,-0.3,-9.2,8.1,0.0
SMILES,FBW7 activator,TEAD-YAP inh,MITF inh,GPR151 activ
N#CC1=C(N)Oc2cc3ccccc3cc2C1c1cccs1 (configuration not stated),0.2,44.0*,29.8,-1.2
CCOC(=O)C1=C(O)/C(=C/c2ccccc2)SC1=Nc1ccccc1,0.1,-3.0,20.8,-1.3
O=C(NCc1ccccc1)C(=O)NCc1cccnc1,0.0,-6.6,0.5,2.2
COc1ccc(-n2nc(C(=O)NCCCN3CCN(C)CC3)c3ccccc3c2=O)c(OC)c1,0.0,-2.4,6.5,2.9
CCCCC(=O)NC(c1ccccc1)c1ccc2cccnc2c1O (configuration not stated),-0.6,9.3,41.1,-1.6
COc1cccc(NC(=O)Cn2c(C)cc(=O)c3ccccc32)c1,0.3,53.6*,13.5,-0.4
O=C(Nc1sc2c(c1C(=O)O)CCCC2)c1ccccc1F,0.2,51.7*,9.9,-5.9
CCOC(=O)c1c(NC(=O)c2nn(C)cc2[N+](=O)[O-])sc2c1CCCC2,0.2,-1.4,17.4,-0.7
Cc1cc(N2CCCC(C(=O)O)C2)n2cnnc2n1 (configuration not stated),0.0,3.9,0.2,2.4
CC1CN(C(=O)CSc2nc3[nH]ncc3c(=O)[nH]2)CC(C)O1 (configuration not stated),0.1,-1.1,0.8,1.8
CCOc1ccccc1C(=O)Nc1nnc(CC(C)C)s1,0.8,-5.8,14.1,0.6
CCOC(=O)C1=C(C)NC2=C(C(=O)CC(c3ccccc3)C2)C1c1ccsc1 (configuration not stated),-0.1,43.8*,-4.2,-0.6
CCOC(=O)c1ccc(NC(=O)CCSc2ccc(C)cc2)cc1,0.2,-1.8,18.6,-0.4
Cc1ccccc1-n1nnnc1Sc1ccc([N+](=O)[O-])c2cnccc12,-0.2,44.0*,-7.3,1.4
NC(=O)c1ccc(-c2ccc(N3CCOCC3)nc2)s1,0.1,50.1*,18.0,-11.8
O=C(Nc1nnc(SCc2cccc(C(F)(F)F)c2)s1)C1CC1,0.1,0.8,9.0,1.5
COc1ccc(CCNC(=O)CN2CCC(c3nnc(C(C)C)o3)CC2)cc1OC,0.4,8.5,1.1,-0.6
C=CCc1cccc(/C=N/NC(=O)C[n+]2ccccc2)c1O,-0.2,60.4*,28.6,-0.9
CC(CNC(=O)c1ccc2c(c1)CC(c1nc3ccc(-c4ccnc(N)n4)cc3[nH]1)CO2)c1ccccc1 (configuration not stated),1.9*,41.2*,-1.7,0.0
COc1ccc(C)cc1NC(=O)NCCNc1cc(-n2nc(C)cc2C)ncn1,-0.3,50.5*,0.4,0.4
COc1cc(OC)cc(C(=O)Nc2nc(-c3ccccn3)cs2)c1,-0.3,49.1*,17.8,0.0
CC(C)c1nnc(SCC(=O)NCCC2=CCCCC2)n1N,-0.1,0.0,20.8,-1.3
CCN1CCN(Cc2ccc(NC(=O)Nc3cc(F)ccc3F)cc2)CC1,-0.2,40.0*,0.0,-0.6
Cc1cc(Nc2ccc(N3CCOCC3)cc2)nc(Nc2ccc3ncccc3c2)n1,-0.3,56.8*,-0.9,0.7
c1cnc2ccc(Nc3nc(NCc4nc5ccccc5[nH]4)c4ncn(-c5ccsc5)c4n3)cc2c1,42.3*,49.0*,-15.6,-0.1
SMILES,FBW7 activator,TEAD-YAP inh,MITF inh,GPR151 activ
Nc1ncc(-c2ccc(F)cc2)nc1NCCCO,0.9,0.8,24.2,-1.2
COC(=O)C(C)CN1CCc2ccccc2C1 (configuration not stated),0.6,-1.0,47.0,-1.1
CCOC(=O)CC(NC(=O)Cc1ccccc1)c1ccccc1Cl (configuration not stated),0.0,-0.8,-0.6,-0.7
O=C(CNC1CCCCCC1)Nc1ccc(C(=O)N2CCCCC2)cc1,0.0,10.6,44.1,-1.0
CCCOC(=O)CSC1=C(C#N)C(c2cccc(Cl)c2)CC(=O)N1 (configuration not stated),0.2,62.4*,1.6,0.4
COc1ccccc1NC(CC(=O)c1ccccc1)C(=O)O (configuration not stated),0.0,54.2*,-7.1,0.1
O=C(CC1CS(=O)(=O)CC1CC(=O)NCc1ccccc1)NCc1ccccc1 (configuration not stated),0.4,3.5,14.1,0.1
CC(CO)Nc1c2ccccc2nc2ccccc12 (configuration not stated),0.0,37.6*,-4.9,-0.5
